Reference: PubChem BioAssay (Tox21)
Inconclusive results are not listed. Calls of active or inactive are those of the source. Unless noted, the call rests on the fitted dose curve.

Tests used:
[1] = Nuclear factor erythroid 2-related factor 2/antioxidant responsive element (Nrf2/ARE) small molecule agonists: qHTS cell viability counter screen in human keratinocytes (AID 1919968; active means well fitted curve in the direction sought with a large enough effect in the repeat runs; an effect the other way counts as inactive or inconclusive; further: nearly all actives have a fitted effect of over 55% in size; further: potency means the concentration at half of the fitted maximal effect)
In short: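 CellTiter-Fluor fluorescence, read 1 h after reagent, gave viability in the same wells as the ARE-luciferase assay. KeratinoSens cells (1,500/well) had 23 h compound exposure at 37 C/5% CO2 following 5 h plating.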

[2] = Nuclear factor erythroid 2-related factor 2/antioxidant responsive element (Nrf2/ARE) small molecule agonists: luciferase reporter gene qHTS assay in human keratinocytes (AID 1919969); further: nearly all actives have a fitted effect of over 35% in size
[3] = molecular target: Gonadotropin-releasing hormone receptor (Homo sapiens) (UniProt P30968); experiment: Human gonadotropin-releasing hormone receptor (GnRHR) small molecule agonists, calcium flux assay in GnRHR-HEK293 cells (AID 1920063); further: nearly all actives have a fitted effect of over 35% in size
Gonadotropin-releasing hormone receptor (Homo sapiens), sequence (P30968 whole entry, looked up): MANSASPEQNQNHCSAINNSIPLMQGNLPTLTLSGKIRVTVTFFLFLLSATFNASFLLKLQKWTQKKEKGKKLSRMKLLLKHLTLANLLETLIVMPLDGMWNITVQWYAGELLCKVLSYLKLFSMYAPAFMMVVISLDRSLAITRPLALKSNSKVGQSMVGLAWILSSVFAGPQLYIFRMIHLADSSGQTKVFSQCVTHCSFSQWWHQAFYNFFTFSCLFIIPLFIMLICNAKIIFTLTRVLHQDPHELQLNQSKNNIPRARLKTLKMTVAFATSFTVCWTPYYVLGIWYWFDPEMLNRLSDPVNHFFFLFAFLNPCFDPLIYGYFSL
In short: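 Agonist mode: compounds at 15 concentrations, in triplicate, went onto calcium dye-loaded GnRHR-HEK293 cells. Intracellular calcium was then followed as 480/540 nm fluorescence at 1 s intervals over 3 min.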

[4] = molecular target: KiSS-1 receptor (Homo sapiens) (UniProt Q969F8); experiment: Human kisspeptin (KISS1R) small molecule agonists, calcium flux assay in KISS1R-HEK293 cells (AID 1920064; active means well fitted curve in the direction sought with a large enough effect in the repeat runs; an effect the other way counts as inactive or inconclusive)
KiSS-1 receptor (Homo sapiens), sequence (Q969F8 whole entry, looked up): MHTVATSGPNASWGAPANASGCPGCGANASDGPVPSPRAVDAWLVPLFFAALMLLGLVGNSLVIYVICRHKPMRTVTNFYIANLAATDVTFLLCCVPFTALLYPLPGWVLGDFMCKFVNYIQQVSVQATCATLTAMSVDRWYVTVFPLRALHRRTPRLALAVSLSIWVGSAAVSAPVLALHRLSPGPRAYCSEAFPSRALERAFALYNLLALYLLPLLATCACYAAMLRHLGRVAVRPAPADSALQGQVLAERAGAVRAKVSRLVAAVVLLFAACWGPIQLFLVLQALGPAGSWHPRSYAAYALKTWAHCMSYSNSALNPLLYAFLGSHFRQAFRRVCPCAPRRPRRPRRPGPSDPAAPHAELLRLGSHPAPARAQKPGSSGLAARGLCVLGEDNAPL
In short: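 Agonist mode: intracellular calcium rise tracked at 1 s intervals over 3 min (480/540 nm) immediately after compound addition to dye-loaded KISS1R-HEK293 stable cells. Each compound tested at 15 concentrations in triplicate.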

[5] = G protein-coupled receptor (GPCR) small molecule agonists, calcium flux assay: HEK293 wild type cell line counter screen (AID 1920065)
In short: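 Calcium flux counter screen: compound added in agonist mode at 15 concentrations in triplicate to dye-loaded parental HEK293 cells. Fluorescence (480/540) read kinetically for 3 min; ATP served as positive control.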

[6] = p53 small molecule agonists, cell-based qHTS assay with rat liver microsomes (AID 1963578)
In short: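 Compound in DMSO added to p53RE-bla cells 5 h post-plating; rat microsomes/NADPH 0.5 mg/mL final; 16 h, 37 C; LiveBLAzer 2 h RT.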

[7] = p53 small molecule agonists, cell-based qHTS assay with human liver microsomes: qHTS cell viability counter screen (AID 1963579); further: nearly all actives have a fitted effect of over 45% in size
In short: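 HLM-supplemented (0.5 mg/mL final) and NADPH-supplemented (0.5 mg/mL final) p53RE-bla cultures, 4,000 cells per well, were dosed with compounds in DMSO for 16 h at 37 C; luminescent ATP detection (CellTiter-Glo, 30 min, room temperature) quantified surviving cells.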

[8] = p53 small molecule agonists, cell-based qHTS assay with rat liver microsomes: qHTS cell viability counter screen (AID 1963580); further: nearly all actives have a fitted effect of over 45% in size
In short: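 Cytotoxicity counter screen: intracellular ATP read by CellTiter-Glo luminescence in the p53 reporter wells. HCT-116 p53RE-bla cells were treated for 16 h at 37 C alongside rat liver microsomes and NADPH, each 0.5 mg/mL final.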

[9] = p53 small molecule agonists, cell-based qHTS assay: qHTS cell viability counter screen (AID 1963581); further: nearly all actives have a fitted effect of over 45% in size
In short: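 Counter screen read by CellTiter-Glo luminescence (ATP content, 30 min at room temperature), run in the same wells as the beta-lactamase reporter read. HCT-116 p53RE-bla cells saw compounds for 16 h at 37 C.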

[10] = p53 small molecule agonists, cell-based qHTS assay (AID 1963582; active means well fitted activation curve with a large enough effect in the signal ratio in the repeat runs, not every such curve was filed as active; the % refers to the signal ratio)
In short: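 Read-out is beta-lactamase FRET fluorescence after 2 h at room temperature with LiveBLAzer B/G substrate. p53 response element-bla cells were treated 16 h at 37 C with compounds in DMSO, added 5 h after seeding.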

[11] = molecular target: 5-hydroxytryptamine receptor 2A (Homo sapiens) (UniProt P28223); experiment: 5-hydroxytryptamine receptor 2A (HTR2A) small molecule antagonists, cell-based qHTS assay (AID 1963586); further: nearly all actives have a fitted effect of over 45% in size
5-hydroxytryptamine receptor 2A (Homo sapiens), sequence (P28223 whole entry, looked up): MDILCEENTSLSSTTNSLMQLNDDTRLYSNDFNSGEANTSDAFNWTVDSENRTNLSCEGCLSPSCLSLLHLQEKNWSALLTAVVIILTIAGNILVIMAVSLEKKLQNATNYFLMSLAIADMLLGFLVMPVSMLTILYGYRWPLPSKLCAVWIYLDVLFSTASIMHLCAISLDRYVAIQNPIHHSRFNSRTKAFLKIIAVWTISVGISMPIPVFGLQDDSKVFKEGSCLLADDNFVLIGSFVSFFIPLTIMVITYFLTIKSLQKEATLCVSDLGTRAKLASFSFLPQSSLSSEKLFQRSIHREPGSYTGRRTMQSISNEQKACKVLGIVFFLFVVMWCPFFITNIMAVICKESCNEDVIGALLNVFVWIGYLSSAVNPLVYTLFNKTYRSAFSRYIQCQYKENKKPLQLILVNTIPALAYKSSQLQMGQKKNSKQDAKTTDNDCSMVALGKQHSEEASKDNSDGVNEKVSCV
In short: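 CHO cells stably expressing human HTR2A were plated for 18 h at 37 C, then loaded with calcium dye for 1 h. Compounds were preincubated 5 min at room temperature before DOI (4 nM solution) was added. Kinetic fluorescence was read for 3 min.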

[12] = molecular target: 5-hydroxytryptamine receptor 2A (Homo sapiens) (UniProt P28223); experiment: 5-hydroxytryptamine receptor 2A (HTR2A) small molecule agonists, cell-based qHTS assay (AID 1963587); further: nearly all actives have a fitted effect of over 30% in size
In short: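 Kinetic calcium-flux fluorescence (2 min, 1 sec intervals) after compound addition in agonist mode. HTR2A-CHO cells were cultured 18 h, then dye-loaded 1 h at 37 C.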

[13] = molecular target: Muscarinic acetylcholine receptor M1 (Homo sapiens) (UniProt P11229); experiment: Cholinergic receptor muscarinic 1 (CHRM1) small molecule antagonists, cell-based qHTS assay (AID 1963588); further: nearly all actives have a fitted effect of over 40% in size
Muscarinic acetylcholine receptor M1 (Homo sapiens), sequence (P11229 whole entry, looked up): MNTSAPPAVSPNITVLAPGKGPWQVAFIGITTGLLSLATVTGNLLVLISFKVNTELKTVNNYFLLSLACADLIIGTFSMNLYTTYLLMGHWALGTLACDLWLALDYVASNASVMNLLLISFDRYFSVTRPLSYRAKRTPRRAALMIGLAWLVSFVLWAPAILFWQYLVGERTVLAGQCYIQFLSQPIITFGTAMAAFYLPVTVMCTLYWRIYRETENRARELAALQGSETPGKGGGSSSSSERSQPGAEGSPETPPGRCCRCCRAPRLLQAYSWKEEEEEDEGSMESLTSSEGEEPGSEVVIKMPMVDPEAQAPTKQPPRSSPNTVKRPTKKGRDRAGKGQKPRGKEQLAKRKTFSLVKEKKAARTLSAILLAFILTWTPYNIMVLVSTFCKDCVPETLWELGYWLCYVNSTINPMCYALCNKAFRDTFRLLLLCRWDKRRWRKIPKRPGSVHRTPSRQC
In short: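 Compounds were tested at 15 concentrations in three independent runs. Dye-loaded CHRM1-CHO cells were exposed 5 min at room temperature before stimulation by acetylcholine added at 50nM. Intracellular calcium was read kinetically on FDSS for 3 min.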

[14] = molecular target: Muscarinic acetylcholine receptor M1 (Homo sapiens) (UniProt P11229); experiment: Cholinergic receptor muscarinic 1 (CHRM1) small molecule agonists, cell-based qHTS assay (AID 1963589); further: nearly all actives have a fitted effect of over 35% in size
In short: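 Agonist-mode calcium-flux screen: compounds at 15 concentrations, three independent runs, were pin-transferred onto dye-loaded human CHRM1-CHO cells. Fluorescence was then recorded kinetically every second over minutes.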

[15] = cAMP Responsive Elements (CRE) small molecule agonists, cell-based qHTS assay (AID 1963590)
In short: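 Agonist mode: compound added to CRE-bla HEK 293T cells (2,000/well, 18 h after plating) for 3 h at 37 C/5% CO2. Reporter activity detected via FRET beta-lactamase substrate, 2 h room-temperature loading.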

[16] = cAMP Responsive Elements (CRE) small molecule antagonists, cell-based qHTS assay (AID 1963591; active means well fitted inhibition curve with a large enough effect in the signal ratio in the repeat runs, not every such curve was filed as active; the % refers to the signal ratio; further: potency means the concentration at half of the fitted maximal effect)
In short: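 Antagonist mode: compounds are added alongside the adenylyl cyclase activator NKH477 (0.25 uM final) to CRE-bla HEK293T cells for 3 h. LiveBLAzer FRET substrate, 2 h at room temperature, reports bla expression.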

[17] = molecular target: Beta-2 adrenergic receptor (Homo sapiens) (UniProt P07550); experiment: Adrenergic beta2 receptor (ADRB2) small molecule antagonists, cell-based qHTS assay (AID 1963592); further: series mostly up to about 92 µM; nearly all actives have a fitted effect of over 50% in size
Beta-2 adrenergic receptor (Homo sapiens), sequence (P07550 whole entry, looked up): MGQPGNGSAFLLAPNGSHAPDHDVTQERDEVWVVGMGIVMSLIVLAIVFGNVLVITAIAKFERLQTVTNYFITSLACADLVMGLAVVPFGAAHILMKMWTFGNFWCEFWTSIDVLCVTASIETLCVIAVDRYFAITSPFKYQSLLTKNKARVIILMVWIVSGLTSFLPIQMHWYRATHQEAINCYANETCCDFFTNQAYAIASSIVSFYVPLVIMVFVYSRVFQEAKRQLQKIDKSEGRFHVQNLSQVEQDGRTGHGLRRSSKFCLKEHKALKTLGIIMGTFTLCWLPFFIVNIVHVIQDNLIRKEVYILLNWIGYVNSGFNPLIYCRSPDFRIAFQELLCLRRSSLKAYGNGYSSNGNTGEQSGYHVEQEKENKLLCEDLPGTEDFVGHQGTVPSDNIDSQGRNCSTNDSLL
In short: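 Assay format: CHO-ADRB2 cells, 18-20hr seeding at 37C/5% CO2, then compound plus 1nM isoproterenol agonist mix for 0.5hr RT. Homogeneous time-resolved fluorescence cAMP detection after 1hr, expressed as 665/615 nm ratio.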

[18] = molecular target: Beta-2 adrenergic receptor (Homo sapiens) (UniProt P07550); experiment: Adrenergic beta2 receptor (ADRB2) small molecule agonists, cell-based qHTS assay (AID 1963593);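 further: CHO cells stably overexpressing human ADRB2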
In short: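 CHO cells stably over-expressing ADRB2 were plated overnight at 37C, then dosed with compounds plus a stimulation mix containing 100uM IBMX and 25uM Ro-20-1724 for 0.5hr at room temperature. cAMP was measured by HTRF competition, 1hr.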

[19] = molecular target: D(2) dopamine receptor (Homo sapiens) (UniProt P14416); experiment: Dopamine D2 receptor (DRD2) small molecule agonists, cell-based qHTS assay (AID 1963594); further: nearly all actives have a fitted effect of over 35% in size
D(2) dopamine receptor (Homo sapiens), sequence (P14416 whole entry, looked up): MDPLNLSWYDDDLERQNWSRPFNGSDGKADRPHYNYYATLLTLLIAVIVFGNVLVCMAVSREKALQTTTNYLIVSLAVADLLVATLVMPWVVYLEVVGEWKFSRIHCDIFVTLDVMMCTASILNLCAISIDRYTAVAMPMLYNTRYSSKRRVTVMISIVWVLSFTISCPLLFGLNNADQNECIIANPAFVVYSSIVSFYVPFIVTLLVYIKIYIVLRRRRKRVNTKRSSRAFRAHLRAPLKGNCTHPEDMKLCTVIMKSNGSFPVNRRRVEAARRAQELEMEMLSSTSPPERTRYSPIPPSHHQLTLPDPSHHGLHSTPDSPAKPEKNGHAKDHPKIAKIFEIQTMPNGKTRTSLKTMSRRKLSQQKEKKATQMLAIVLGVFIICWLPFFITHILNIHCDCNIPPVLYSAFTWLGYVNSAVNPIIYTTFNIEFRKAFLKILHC
In short: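 cAMP accumulation in DRD2-HEK293 cells measured by HTRF after 1 h detection; compounds added 10 min before NKH477 (200nM […]) forskolin-analogue stimulation, 30 min at room temperature, with Ro20-1724 present at 0.1 mM final.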

[20] = molecular target: D(2) dopamine receptor (Homo sapiens) (UniProt P14416); experiment: Dopamine D2 receptor (DRD2) small molecule antagonists, cell-based qHTS assay (AID 1963595; active means well fitted inhibition curve with a large enough effect in the signal ratio in the repeat runs, with a control signal flat; the % refers to the signal ratio)
In short: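 HEK293 cells stably expressing DRD2, preincubated with 0.1 mM Ro20-1724 and compounds 10 min, were stimulated with 200 nM NKH477 plus 12 nM quinpirole for 30 min at room temperature; cAMP measured by HTRF (665/620 nm).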

Measured: Potency

CC(S)C(=O)NCC(=O)O (centres undefined)
inactive: [1] | [2] | [3] | [4] | [5] | [6] | [7] | [8] | [9] | [10] | [11] | [12] | [13] | [14] | [15] | [16] | [17] | [18] | [19] | [20]

COc1ccccc1C=O
inactive: [1] | [2] | [3] | [4] | [5] | [7] | [8] | [9] | [10] | [12] | [13] | [14] | [15] | [16] | [17] | [18] | [19] | [20]

CC[C@H]1CN2CCc3cc(OC)c(OC)cc3[C@@H]2C[C@@H]1C[C@H]1NCCc2cc(OC)c(OC)cc21
active: [1] 274 nM | [16] 1680 nM
inactive: [2] | [3] | [4] | [5] | [7] | [8] | [9] | [10] | [15] | [17] | [18] | [19] | [20]

C#CC(C)(O)CC(C)C (centres undefined)
inactive: [1] | [2] | [3] | [4] | [5] | [7] | [8] | [9] | [10] | [11] | [12] | [13] | [15] | [17] | [18] | [20]

NC(=O)c1ccccc1N
inactive: [1] | [2] | [3] | [4] | [5] | [8] | [9] | [10] | [11] | [12] | [13] | [14] | [15] | [16] | [17] | [18] | [19] | [20]

CCO/C([O-])=N/c1c[n+](N2CCOCC2)no1
inactive: [1] | [2] | [3] | [4] | [5] | [8] | [9] | [10] | [11] | [12] | [13] | [14] | [15] | [16] | [17] | [18] | [19] | [20]

C[N+](C)(C)CC[N+]1(C)Cc2c(Cl)c(Cl)c(Cl)c(Cl)c2C1
inactive: [1] | [2] | [3] | [4] | [5] | [7] | [8] | [11] | [12] | [13] | [15] | [16] | [17] | [18] | [19] | [20]

CN(C)Cc1ccccc1O
inactive: [1] | [2] | [3] | [4] | [5] | [7] | [8] | [9] | [11] | [12] | [13] | [14] | [15] | [16] | [17] | [18] | [19] | [20]
